“And” between values parts separate entries of the source, which are not always exact repeats. Equal entries are not always repeated. Results filed as inconclusive are left out. The source holds several records for some structures; these can differ, active in one and inactive in another. The source made the active and inactive calls. How the source made its calls, unless noted: active means hit-call score of the fitted dose curve at least 0.9, where 1 is the maximum; inactive means score below 0.9.

14 molecules from PubChem BioAssay (EPA / NIEHS) can be followed below.

Assay [1] is described as follows: BSK_3C_SRB: Viability Assessment in the BioMAP Diversity Plus: 3C Assay (AID 2283023).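 Further: fitted both ways against DMSO so a hit may be signal rise or drop.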 To be noted: primary human endothelial cells (HUVEC). The essentials: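 Primary human umbilical vein endothelial cells in the 3C system were read 24 h after compound dosing. Total protein was stained with 0.1% sulforhodamine B after 10% TCA fixation and read at 560 nm, with bidirectional fitting against DMSO as baseline.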

Read-out in assay [2]: Matrix Metallopeptidase 1 (MMP1), MMP1 (gene 4312)
Description: BSK_BE3C_MMP1: BioMAP Diversity Plus: BE3C Assay for Matrix Metallopeptidase 1 (MMP1) Biomarker Activity (AID 2283024). Conditions: primary human bronchial epithelial cells; actives raise or lower the signal. A digest of the protocol: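 ELISA measurement of MMP-1 after 24 h compound exposure of primary human bronchial epithelial cells. Changes in either direction fitted relative to DMSO; parallel SRB staining checked overt cytotoxicity.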

Assay [3] in a line: BSK_3C_Vis: BioMAP Diversity Plus: 3C Assay for Morphology Visualization (AID 2283025).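 Further: fitted both ways so gain or loss versus DMSO counts.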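 On AC50: light microscopy image of cell morphology used as background control.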 Conditions: primary human endothelial cells (HUVEC). The essentials: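 Light-microscopy visualization of HUVEC cultures at 24 h post-treatment, with DMSO as baseline for bidirectional fitting.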
Read-out in assay [4]: Pselectin, SELP (gene 6403)
Put plainly: BSK_4H_Pselectin: BioMAP Diversity Plus: 4H Assay for Pselectin Biomarker Activity (AID 2283026). Conditions: primary human endothelial cells (HUVEC); actives raise or lower the signal. The essentials:
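ELISA of surface P-selectin on HUVEC, 24 h after dosing, with parallel SRB staining (0.1% after 10% TCA fixation, 560 nm) for overt cytotoxicity. Activity fitted in both directions relative to DMSO.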

Assay [5] in a line: BSK_4H_SRB: Viability Assessment in the BioMAP Diversity Plus: 4H Assay (AID 2283027).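 Further: cells exposed to compound for 24 h before staining.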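 On AC50: curves fitted both ways versus DMSO so AC50 may be loss or gain.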 Conditions: primary human endothelial cells (HUVEC). The essentials:
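HUVEC, 24 h post-dose; 10% TCA fix, 0.1% SRB stain, A560 nm. Total protein = overt cytotoxicity, parallel to biomarker read. Bidirectional fit vs DMSO baseline.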

Assay [6] in a line: BSK_BE3C_SRB: Viability Assessment in the BioMAP Diversity Plus: BE3C Assay (AID 2283028).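 On AC50: fitted both ways so AC50 may mark signal gain or loss versus DMSO.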 Conditions: primary human bronchial epithelial cells. A digest of the protocol: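 Human primary bronchial epithelial cells were exposed to test chemicals for 24 h. Total protein in parallel cultures was then measured by staining with 0.1% sulforhodamine B after 10% TCA fixation, with absorbance read at 560 nm. Activity was fitted bidirectionally against DMSO.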

Read-out in assay [7]: Thrombomodulin, THBD (gene 7056)
Description: BSK_3C_Thrombomodulin: BioMAP Diversity Plus: 3C Assay for Thrombomodulin Biomarker Activity (AID 2283029). Conditions: primary human endothelial cells (HUVEC); actives raise or lower the signal. A digest of the protocol: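 ELISA measurement of thrombomodulin on HUVEC surface 24 h after chemical dosing; activity fitted in both directions relative to DMSO vehicle.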

Read-out in assay [8]: Urokinase-type plasminogen activator receptor (uPAR), PLAUR (gene 5329)
Put plainly: BSK_4H_uPAR: BioMAP Diversity Plus: 4H Assay for Urokinase-type plasminogen activator receptor (uPAR) Biomarker Activity (AID 2283030). To be noted: primary human endothelial cells (HUVEC); actives raise or lower the signal. A digest of the protocol: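 Primary human umbilical vein endothelial cells were exposed to chemical for 24 h before cell-surface uPAR was quantified by ELISA. Activity was fitted bidirectionally against the DMSO negative control baseline.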

Read-out in assay [9]: Vascular endothelial growth factor receptor 2 (Homo sapiens) (UniProt P35968)
Put plainly: BSK_4H_VEGFRII: BioMAP Diversity Plus: 4H Assay for Vascular endothelial growth factor receptor 2 (VEGFR2) Biomarker Activity (AID 2283031).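 On AC50: cell-surface VEGFR2 protein level quantified by ELISA.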 Conditions: primary human endothelial cells (HUVEC); actives raise or lower the signal. A digest of the protocol: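 Primary human umbilical vein endothelial cells in the BioMAP 4H system were dosed with test chemical, and 24 h later VEGFRII was measured by ELISA. Activity was fitted bidirectionally against DMSO as negative control and baseline.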

For assay [10], the target named is human Vitamin D Receptor (VDR), VDR (gene 7421) (UniProt P11473). Description: ATG_VDR_TRANS: Attagene TRANS-FACTORIAL HepG2 Assay for human Vitamin D Receptor (VDR) (AID 2283022; active means hit-call score of the fitted dose curve at least 0.9, where 1 is the maximum). A digest of the protocol: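 HepG2 cells were transiently transfected with multiple GAL4-UAS reporter units, so signal reflects exogenous chimeric receptor-Gal4 activity. After 24 h compound exposure, reporter mRNA was measured by RT-PCR, fluorescent labelling and capillary electrophoresis, fitted for gain of signal versus DMSO.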
Sequence of human Vitamin D Receptor (VDR), VDR (gene 7421) (P11473 whole entry, looked up, the tested form may be a part): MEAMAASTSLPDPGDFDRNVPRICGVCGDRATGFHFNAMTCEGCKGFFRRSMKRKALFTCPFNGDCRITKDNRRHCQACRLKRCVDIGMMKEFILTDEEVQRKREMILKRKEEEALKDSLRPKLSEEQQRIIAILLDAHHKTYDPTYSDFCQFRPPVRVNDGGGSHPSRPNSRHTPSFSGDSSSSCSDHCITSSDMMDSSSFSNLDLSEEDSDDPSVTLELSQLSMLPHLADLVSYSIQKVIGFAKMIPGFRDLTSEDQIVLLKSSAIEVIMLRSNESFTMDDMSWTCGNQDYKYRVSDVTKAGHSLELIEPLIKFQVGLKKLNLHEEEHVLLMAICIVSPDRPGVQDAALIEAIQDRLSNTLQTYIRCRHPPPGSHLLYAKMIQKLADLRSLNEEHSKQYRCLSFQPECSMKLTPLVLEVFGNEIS

Turning to `COP(=O)(OC)OC=C(Cl)Cl`, the outcome in assay [1], in assay [2], in [5], in [6], in assay [7] and in assay [8] was inactive. For the same molecule, in assay [9], the outcome was inactive. The figures for the AC50 in assay [3] and in assay [4] were 9.8 µM (active) and 16.8 µM (active), respectively.
For `C[C@H]1[C@H](c2ccc(Cl)cc2)SC(=O)N1C(=O)NC1CCCCC1`, the AC50 – broadly, the concentration giving half of the maximal activity seen – in assay [2] was 12.8 µM (active); in assay [3], 15.2 µM (active); in assay [5] it was 20 µM (active); in [6], 15.7 µM (active). In addition, the result in [4], in assay [7], in [8] and in assay [9] was inactive.
As for `Oc1ccc(Cl)cc1Cc1ccccc1`, the AC50 in assay [1] is 24.4 µM (active) [middle of 7 runs]; in assay [2], 32.8 µM (active) [middle of 7 runs]; in assay [3], 37.9 µM (active) and 14.7 µM (active) and 20 µM (active); in [4], 28.2 µM (active) [middle of 7 runs]; in assay [5] it was 28.1 µM (active) [middle of 7 runs]; in [6] it was 34.7 µM (active) [middle of 5 runs]. In addition, the AC50 in assay [7] was 31.8 µM (active) [middle of 5 runs]; in assay [8], 34 µM (active) [middle of 7 runs]; in [9], 23.8 µM (active). The outcome in assay [7] and in [9] was inactive.
For the molecule `CCCN(CCOc1c(Cl)cc(Cl)cc1Cl)C(=O)n1ccnc1`, the result in [2], in assay [3], in assay [8] and in assay [9] was inactive. The AC50 was 29.8 µM (active) in assay [5], 28.9 µM (active) in [6] and 12 µM (active) in assay [7].
In the case of `CNC(=O)Oc1ccccc1OC(C)C`, the result in assay [1], in assay [2], in assay [3], in assay [5], in assay [6] and in [7] was inactive. For the same molecule, the result in assay [8] and in assay [9] was inactive.
On to `CCCN(CCC)c1c([N+](=O)[O-])cc(C(F)(F)F)cc1[N+](=O)[O-]`, for which the AC50 in assay [1] was 24.8 µM (active); in assay [3] it was 13.7 µM (active); in [4], 36.5 µM (active). Moreover, the outcome in [2], in assay [5], in assay [6], in assay [7], in assay [8] and in assay [9] was inactive.
With `CCOc1nc(NC)nc(NC(=O)NS(=O)(=O)c2ccccc2C(=O)OC)n1`, the outcome in [2], in assay [3], in [5], in [6], in [7] and in assay [8] was inactive. In addition, the outcome in assay [9] was inactive.
As to `O=C(Nc1ccccc1)Nc1cnns1`, the molecule was classed as inactive in [10], in assay [2], in assay [3], in [5], in assay [6] and in assay [7]. The result in assay [8] and in [9] was inactive.
With `ClC1C(Cl)C(Cl)C(Cl)C(Cl)C1Cl` (stereo unspecified), the outcome in assay [2], in assay [3], in assay [5], in [6], in assay [7] and in assay [8] was inactive. In addition, the result in assay [9] was inactive. For the same molecule, the figures for the AC50 in assay [3] and in assay [5] were 38.6 µM (active) and 20 µM (active), respectively.
In the case of `N#CN`, the outcome in [2], in [3], in assay [5], in assay [6], in [7] and in assay [8] was inactive. Besides, the result in assay [9] was inactive.
Regarding `COP(=S)(OC)Oc1ccc([N+](=O)[O-])cc1`, the call in assay [10], in [2], in assay [6], in assay [7], in [8] and in assay [9] was inactive. The figures for the AC50 in assay [3] and in assay [5] were 14.4 µM (active) and 5.97 µM (active), respectively.
Take `CCOC1Oc2ccc(OS(C)(=O)=O)cc2C1(C)C` (stereo unspecified): the AC50 in [1] is 24.1 µM (active). Moreover, the result in [2], in [3], in assay [5], in assay [6], in assay [7] and in [8] was inactive. In [9], the result was inactive.
As to `Oc1cc(Cl)ccc1Oc1ccc(Cl)cc1Cl`, the call in assay [10], in assay [7] and in [9] was inactive. Besides, the AC50 in [2] was 32.6 µM (active) [middle of 4 runs]; in [3], 12.6 µM (active) [middle of 4 runs]; in assay [5], 20.4 µM (active) and 17.8 µM (active) and 20.9 µM (active); in [6], 31.4 µM (active) [middle of 4 runs]; in assay [8], 14.7 µM (active) [middle of 4 runs]; in [9], 6.66 µM (active) and 9.59 µM (active).
Consider `COC(=O)c1ccccc1S(=O)(=O)NC(=O)N(C)c1nc(C)nc(OC)n1`, for which the result in [1], in assay [2], in [3], in assay [5], in assay [6] and in assay [7] was inactive. Also, the result in assay [8] and in [9] was inactive.
